PvdQ inh: P. aeruginosa PvdQ acylase inhibition; purified PvdQ acylase, fluorescence plate reader; inhibition, % at 10 µM; 340,000 tested, 0.063% active; AID 488965; in the data active = inhibition above about 30%, passing the limit was not always enough; inconclusive = no clear call, values can overlap the other calls;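 also: 0% = vehicle neutral wells and 100% = reference inhibitor wells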
DENV2 CPE: inhibitors of DENV2 cytopathic effect. DENV2-infected cells, cytopathic effect rescue, plate reader. CPE inhibition, % at 9.99 µM. 350,000 tested, 1.7% active. AID 651640; in the data active = CPE inhibition above about 20%, passing the limit was not always enough; inconclusive = no clear call, values can overlap the other calls; tested in BHK-21 cells;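 also: 0% = median of neutral control wells and 100% = median of positive control wells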
PGC1a acetyl inh: lowers PGC1a acetylation signal in U2OS cells; AlphaScreen anti-acetyl-lysine; with virally co-expressed GCN5 acetyltransferase; inhibition, % at 15.6 µM; 350,000 tested, 0.17% active; AID 651687;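 active = every replicate shows inhibition of at least 40%; inconclusive = mean inhibition at least 40% but some replicate below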;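 also: 0% = neutral control wells and 100% = positive control wells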
miR-122 sensor: blocks miR-122 activity in Huh7 sensor cells. Huh7 miR-122 Renilla luciferase sensor, 48 h; neutral wells = 0, positive control = 100. activation (reporter increase), % at 12.5 µM. 340,000 tested, 0.3% active. AID 602342;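 active = mean replicate activation score at least 90 and every replicate individually at or above 90; inconclusive = only one of the two criteria met; inactive = neither criterion met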;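 also: higher luciferase means less miR-122 activity so hits act as miR-122 inhibitors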
Statin myotox sup: suppression of simvastatin myotoxicity; AID 602340; 330,000 tested, 0.78% active; rescue of ATP level, % at 7.49 µM; C2C12 myotubes + simvastatin, ATP luminescence, 48 h; scaled: DMSO 0, geranylgeraniol control 100;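 active = mean ATP rescue above about 67%, or every replicate alone reaching that limit, limit read from the data, passing the limit was not always enough; inconclusive = no clear call, values can overlap the other calls; inactive = mean under the limit and some replicate under it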;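 also: myotubes were challenged with 10 µM simvastatin during compound exposure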
The depositor's hits bear a star; ? = inconclusive; . = no result shown; [ ] = another dose, or the depositor's remark. Hits are enriched below; roughly 2.2% of the tested compounds scored in any of these assays.

SMILES	PvdQ inh	DENV2 CPE	PGC1a acetyl inh	miR-122 sensor	Statin myotox sup
COC(=O)c1cn(C(=O)c2ccc(OC)c(OC)c2)c2ccccc12	-4	26*	.	-7	-7
O=C(NCCOC(=O)c1ccccc1)c1ccc([N+](=O)[O-])cc1	-15	3	-2	-3	-1
Cc1ccc(OCC(=O)NNC(=O)[C@@H]2CCCC[C@@H]2C(=O)O)c(Br)c1	-12	-5	3	2	8
COc1cc(O)c(C(C)=O)c2c1C=CC(C)(C)O2	2	27*	-1	-3	0
COc1ccc(NC(=O)N(C)C[C@H]2Oc3c(NC(=O)C4CCOCC4)cccc3C(=O)N([C@@H](C)CO)C[C@H]2C)cc1	.	5	2	5[16.7 µM]	-6
Cc1onc(C(=O)N2CCC(C(N)=O)CC2)c1-c1ccccc1Cl	-10	.	9	1	92*
C=CC(COCc1ccccc1)N(Cc1ccc(OC)cc1)S(=O)(=O)c1ccccc1Br (stereo not given)	2	5	-40	7	-17
C[C@@H]1CN([C@H](C)CO)C(=O)Cc2cc(NS(=O)(=O)c3ccc(Cl)cc3)ccc2O[C@@H]1CN(C)C(=O)Nc1ccc(C(F)(F)F)cc1	.	-12	0	103*[16.7 µM]	20
CCC(=O)N1[C@H](CN(CC)C(=O)c2ccccc2)[C@H](c2ccccc2)[C@@H]1CO	.	7	6	-18[16.7 µM]	22
COc1ccc(CN(C)C[C@H]2Oc3c(NC(=O)NC4CCCCC4)cccc3C(=O)N([C@H](C)CO)C[C@@H]2C)cc1	.	11	-13	255*[16.7 µM]	-57
Cc1ccc(-c2nn(-c3ccccc3Cl)cc2C(=O)NCC2CCCO2)cc1 (stereo not given)	-1	30*	.	.	.
O=C(c1cccc(F)c1)N1C[C@H]2[C@@H](c3ccccc31)[C@H](CO)N2C(=O)c1cccc(F)c1	.	-9	-6	20[16.7 µM]	3
CC(=O)Nc1ccc(S(=O)(=O)Oc2ccc(N3C(=O)C4CCCCC4C3=O)cc2)cc1 (stereo not given)	-15	.	-2	-1	124*
C[C@@H]1CN([C@@H](C)CO)C(=O)CCCn2cc(nn2)CO[C@H]1CN(C)Cc1ccc(O)cc1	.	-15	-9	3[16.7 µM]	-14
O=C(Cn1ccc2ccccc2c1=O)NCCC(=O)N1CCN(C(=O)c2ccco2)CC1	0	.	-9	-5	78*
CC1(C)CC(=O)C=C(c2ccc(COC(=O)C(c3ccccc3)c3ccccc3)cc2)C1=O	.	54*	-7	0	6
CO[C@@H]1CN(C)C(=O)c2cc(NC(=O)C3CC3)ccc2OC[C@H](C)N(Cc2cncnc2)C[C@@H]1C	.	-8	-16	.	-4
CCn1ccc(=N)cc1	5	.	11	-5	113*
CC(C)NC(=O)Nc1ccc2c(c1)CC(=O)N([C@@H](C)CO)C[C@@H](C)[C@H](CN(C)S(=O)(=O)c1cn(C)cn1)O2	.	7	-10	10[16.7 µM]	-24
CC(C)C[C@@H]1NC(=O)[C@H](Cc2ccccc2)N(C)C(=O)[C@H](C)NC(=O)c2ccccc2NC(=O)[C@H](Cc2ccc(O)cc2)N(C)C1=O	2	1	4	12	-45
C[C@H](CO)N1C[C@H](C)[C@@H](CN(C)Cc2ccncc2)Oc2ccc(NS(=O)(=O)c3cn(C)cn3)cc2CC1=O	.	4	-4	-5[16.7 µM]	3
Cc1[nH]n(-c2ccccc2)c(=O)c1C(C[N+](=O)[O-])c1ccccc1Cl (stereo not given)	-16	.	8	0	118*
Cc1cccc2sc(NC(=O)CN(C)S(=O)(=O)c3ccc(Br)s3)nc12	1	.	-11	-1	100*
Cc1cccc(OCC(=O)NNC(=O)C2CCCCC2C(=O)O)c1 (stereo not given)	3	22*	3	-7	5
C[C@H]1CN([C@@H](C)CO)C(=O)c2cc(NC(=O)CCCCCC(=O)Nc3ccccc3N)ccc2O[C@H]1CN(C)C(=O)Nc1ccc(F)cc1	.	35*	-2	.	.
SMILES	PvdQ inh	DENV2 CPE	PGC1a acetyl inh	miR-122 sensor	Statin myotox sup
CCC(=O)Nc1ccc2c(c1)OC[C@H](C)N(C(=O)C1CCC1)C[C@H](C)[C@H](OC)CN(C)C2=O	.	5	-10	.	9
Nc1ncnc2c1nc(N1CCCCC1)n2[C@@H]1O[C@H](CO)[C@@H](O)[C@H]1O	-11	.	-4	-3	101*
C[C@@H]1CN([C@@H](C)CO)C(=O)Cc2cc(NC(=O)Cn3cnnn3)ccc2O[C@@H]1CN(C)Cc1ccc(Oc2ccccc2)cc1	.	2	-4	-4[16.7 µM]	38
COCC(=O)N1C[C@H](C)[C@@H](OC)CN(C)C(=O)c2ccc(NC(=O)c3ccc(OC)cc3)cc2OC[C@@H]1C	.	1	-1	.	.
OC[C@@H]1Nc2ccc(-c3ccccc3)cc2[C@H]2[C@@H]1CCN2Cc1ccc(F)cc1	.	49*	-22	9[16.7 µM]	-6
CCCC(=O)Nc1ccc2c(c1)C(=O)N(C)[C@H]1CC[C@H](CC(=O)NCCCN(C)C)O[C@H]1CO2	.	49*	-4	-10[16.7 µM]	-2
C[C@H]1CN([C@@H](C)CO)S(=O)(=O)c2ccc(-c3ccccc3F)cc2O[C@H]1CN(C)Cc1ccncc1	.	21*	-1	-1[16.7 µM]	-28
C[C@@H]1CN([C@@H](C)CO)C(=O)c2cc(NC(=O)Nc3ccc(F)cc3)ccc2O[C@@H](C)CCCCO[C@@H]1CN(C)C	.	.	0	-4[16.7 µM]	-28
COC(=O)C[C@H]1C[C@H]2c3cc(NC(=O)CC4CC4)ccc3O[C@H]2[C@H](CO)O1	.	-4	-3	-2	7
Cc1ccnc(NC(=S)NC(=O)c2cncc(Br)c2)c1	2	.	.	.	.
Cc1ccccc1S(=O)(=O)N1CCCCN2[C@H](CO)[C@H](c3ccc(-c4cncnc4)cc3)[C@@H]2C1	.	36*	2	2[16.7 µM]	.
CC(=O)NC(c1cccc(F)c1)c1nc(-c2cccc(C(C)C)c2)cs1 (stereo not given)	.	9	100*	3	3
COc1cc(C)nc(N2CCC(C(=O)NCC3CCCO3)CC2)n1 (stereo not given)	-16	44*	7	0	13
CNC(=O)C[C@H]1CC[C@H]2[C@@H](COC[C@@H](O)CN2S(=O)(=O)c2ccc(Oc3ccccc3)cc2)O1	.	-10	-7	3[16.7 µM]	-1
CO[C@@H]1CN(C)C(=O)c2ccc(NC(=O)c3ccc(F)cc3)cc2OC[C@H](C)N(C(C)=O)C[C@H]1C	.	5	2	.	2
O=C([C@H]1[C@H](CO)[C@H]2Cn3c(cccc3=O)[C@H]2N1CC1CCCC1)N1CCc2ccccc2C1	.	-9	.	.	-10
CO[C@@H](CN(C)C(=O)C1CC1)[C@H](C)CN(C(=O)Nc1ccc(C(F)(F)F)cc1)[C@@H](C)CO	.	-3	5	.	-5

Screening data from PubChem.
